H1.0 immunofluorescence intensity data for 39 compounds are collected here from the supplement of paper PMC7156485.

Values without a mark were called inactive.
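Note: TDF is a line of transformed human dermal fibroblasts of mesenchymal origin.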

The subject of this assay is HCC1569. The assay can be described thus: H1.0 immunofluorescence intensity relative to DMSO (% of DMSO); higher = stronger H1.0 induction, active = 140 or more. The note with it: concentration: 10 µM; 24 h. Summed up:
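H1.0 nuclear intensity or cell number is expressed as percent of the plate control, with the median of replicates taken. HCC1569 and TDF cells were treated with compounds at 10 µM for 24 h at 37 °C, in triplicate, then fixed and immunostained for H1.0 with DAPI as a nuclear stain. HCC1569 values were smoothed to correct for positional effects.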
For the compound `CC1CCC2(C(=O)O)CCC3(C)C(=CCC4C5(C)CC(O)C(O)C(C)(CO)C5C(O)CC43C)C2C1C` (centres undefined) [Madecassic acid], the H1.0 immunofluorescence intensity is 91.7.
For `OC1c2ccccc2N=C2CCCN21` (centres undefined) [Peganole], the H1.0 immunofluorescence intensity was 91.1.
`COc1ccc(-c2ccc3c(N4CCOCC4)nc(N4CC(C)OC(C)C4)nc3n2)cc1CO` (centres undefined): the H1.0 immunofluorescence intensity is 164 (active).
With `CCCCCCCCCCCCCCCCOCC(COP(=O)([O-])OCC[N+](C)(C)C)OC(=O)NC` (centres undefined), the H1.0 immunofluorescence intensity is 101.
For `Cl.Nc1c2c(nc3ccccc13)CCCC2` [9-Amino-1,2,3,4-tetrahydroacridine hydrochloride] the value was 94.2; for `Cl.Nc1nc2ccc(OC(F)(F)F)cc2s1` [Riluzole.HCl], 94.8; for `C=C1CC2C3C=C(C)C4=CC(=O)CCC4(C)C3CCC2(C)C1(OC(C)=O)C(C)=O` (centres undefined) [Melengestrol Acetate], 109.
For `O=C(Nc1ccc(S(=O)(=O)Nc2nccs2)cc1)C(c1ccccc1)c1ccccc1`, the H1.0 immunofluorescence intensity was 108.
For the compound `O=C(O)c1cccnc1C(=O)O` [Quinolinic acid], the H1.0 immunofluorescence intensity is 99.9.
For `CCCc1cc(C(N)=S)ccn1` [Prothionamide] the value was 103.
With `O=c1c(-c2ccc(O)cc2)coc2cc(OC3OC(CO)C(O)C(O)C3O)cc(O)c12` (centres undefined) [Genistin], the H1.0 immunofluorescence intensity was 86.4.
In the case of `CCc1nc(-c2cccc(C)c2)c(-c2ccnc(NC(=O)c3ccccc3)c2)s1`, the H1.0 immunofluorescence intensity is 120.
For `O=C(O)c1cc(=O)c2c(Cl)cc(Cl)cc2[nH]1` [5,7-Dichlorokynurenic acid] the value was 95.9.
For `Br.CCSC(=N)N` [S-Ethylisothiourea hydrobromide] the value was 88; for `COc1cc(CC2C(=O)OCC2Cc2ccc(OC)c(OC)c2)ccc1O` (centres undefined), 156 (active); for `C=C1C(=O)C23C(O)C1CCC2C12COC3(O)C(O)C1C(C)(C)CCC2O` (centres undefined) [Rubescensin A], 100.
On to `CCOc1nc(NC(=O)Cc2cc(OC)ccc2OC)cc(N)c1C#N` [JNK Inhibitor VIII], for which the H1.0 immunofluorescence intensity was 120.
In the case of `O=C1C(SCCO)=C(SCCO)C(=O)c2ccccc21` [2,3-bis[(2-hydroxyethyl)sulfanyl]naphthoquinone], the H1.0 immunofluorescence intensity is 446 (active).
For `c1ccc(CNc2nc(NCc3ccccc3)c3ccccc3n2)cc1` [N~2~,N~4~-dibenzyl-2,4-quinazolinediamine] the value was 88.7; for `OCC1OC(n2cnc3c(NC4CCCC4)ncnc32)C(O)C1O` (centres undefined) [N6-Cyclopentyladenosine], 97.7; for `COc1nc(C)nc(Cl)c1NC1=NCCN1.Cl` [Moxonidine hydrochloride], 90.3.
For `CCCS(=O)c1ccc2nc(NC(=O)OC)[nH]c2c1` (centres undefined) [Ricobendazole] the value was 109.
For `NC(=O)c1ncn(C2OC(CO)C(O)C2O)n1` (centres undefined) [Ribavirin] the value was 112.
With `COc1cc(OC)c2cc(-c3ccncc3)cnc2c1.Cl.Cl` [5,7-dimethoxy-3-(4-pyridinyl)quinoline dihydrochloride], the H1.0 immunofluorescence intensity was 105.
To `CN1CCN(CC(=O)N2c3ccccc3C(=O)Nc3cccnc32)CC1.Cl.Cl` [Pirenzepine dihydrochloride] belongs 95.9; to `COC(=O)C1=C(C)NC(C)=C(C(=O)OCCN(C)Cc2ccccc2)C1c1cccc([N+](=O)[O-])c1.Cl` (centres undefined) [Nicardipine.HCl], 107.
As for `O=c1oc(Cl)c(Cl)c2ccccc12` [3,4-Dichloroisocoumarin], the H1.0 immunofluorescence intensity is 88.1.
`Br.Br.NC(N)=NCCSSCCN=C(N)N` [Guanidinoethyl disulfide dihydrobromide]: the H1.0 immunofluorescence intensity was 98.8.
For the compound `O=C(O)c1ccc(NC(=O)[C@H](CC2CCCC2)n2cnc(C(F)(F)F)c2)nc1`, the H1.0 immunofluorescence intensity was 106.
On to `Cc1cc(C)c(NC(=O)CC(CC(=O)[O-])c2cccc3ccccc23)c(C(=O)N2CCC3(CCCC3)CC2)c1.[Na+]` (centres undefined), for which the H1.0 immunofluorescence intensity was 99.8.
Consider `CC(CCc1ccccc1)NCC(O)c1ccc(O)c(C(N)=O)c1.Cl` (centres undefined) [Labetalol hydrochloride], for which the H1.0 immunofluorescence intensity is 99.3.
`C=C1NC2(C(=O)COC(C)=O)C(CC3C4CCC5=CC(=O)C=CC5(C)C4C(O)CC32C)O1` (centres undefined): the H1.0 immunofluorescence intensity is 101.
Turning to `CCCCCC(O)C=CC1=C(CCCCCCC(=O)O)C(=O)CC1` (centres undefined) [Prostaglandin B1], the H1.0 immunofluorescence intensity is 101.
As for `CON=C(C(=O)NC1C(=O)N2C(C(=O)[O-])=C(COC(C)=O)CSC12)c1csc(N)n1.[Na+]` (centres undefined) [Cefotaxime sodium], the H1.0 immunofluorescence intensity was 87.
As to `Cc1cc(C(C)(C)C)c(O)c(C)c1CC1=NCCN1.Cl` [Oxymetazoline hydrochloride], the H1.0 immunofluorescence intensity is 94.9.
To `COc1cc(CNC(=O)CCCCCCC(C)C)ccc1O` [Dihydrocapsaicin] belongs 97; to `COc1cc2ncn(-c3cc(OCc4ccccc4S(C)(=O)=O)c(C#N)s3)c2cc1OC` [IKK-3 Inhibitor IX], 127; to `O=c1cc(-c2ccc(O)cc2)oc2cc(O)cc(O)c12` [Apigenin], 99.9.
To `CCCc1cc(=O)oc2c(C(=O)N3CCCc4ccccc43)c(OC)cc(OC)c12` belongs 159 (active).
